Counter-ions that a name gives are not always drawn.
Legend:
Test in all cases: Euclidean distance of Cell Painting phenotypic profile (signed KS, 77 features) to DMSO centroid (dimensionless distance); 5 or 10 uM (library dependent); higher = stronger phenotypic change vs DMSO (phenoactivity)
Conditions in all cases: 48 h
[1] = system: 786-O
In short: (§1)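 Harmony extracted 77 features from 20X confocal images (9 fields/well) of stained cells, scoring each as a signed Kolmogorov-Smirnov statistic against same-plate vehicle wells. The cells, five cancer lines and a healthy fibroblast line, had received library compounds for 48 h at 10 or 5 uM depending on library, with 0.1% DMSO final. Phenoactivity is the Euclidean distance from each plate-position-corrected, correlation-weighted, top-dose replicate-averaged profile to the median vehicle profile.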

[2] = system: A549
In short: as §1

[3] = system: DU145
In short: as §1

[4] = system: FB
In short: as §1

[5] = system: HEPG2
In short: as §1

[6] = system: OVCAR4
In short: as §1

| Compound | Euclidean distance [1] | Euclidean distance [2] | Euclidean distance [3] | Euclidean distance [4] | Euclidean distance [5] | Euclidean distance [6] |
| --- | --- | --- | --- | --- | --- | --- |
| CN[C@H]1C(=O)N[C@@H]2Cc3ccc(cc3)Oc3cc4cc(c3O[C@@H]3O[C@H](C(=O)O)[C@@H](O)[C@H](O)[C@H]3NC(=O)CCCCCCCCC(C)C)Oc3ccc(cc3Cl)[C@@H](O)[C@@H]3NC(=O)[C@H](NC(=O)[C@@H]4NC(=O)[C@@H](NC2=O)c2cc(cc(O)c2Cl)Oc2cc1ccc2O)c1ccc(O)c(c1)-c1c(O[C@H]2O[C@H](CO)[C@@H](O)[C@H](O)[C@@H]2O)cc(O)cc1[C@@H](C(=O)NCCCN(C)C)NC3=O [Dalbavancin] | 0.58 | 0.819 | 1.15 | 0.48 | 0.566 | 0.603 |
| CC(C)C(=O)c1c(C(C)C)nn2ccccc12 [Ibudilast] | 0.973 | 0.58 | 0.981 | 0.71 | 0.459 | 1.29 |
| Cc1ccc(/C(=C\CN2CCCC2)c2ccccn2)cc1 [Triprolidine Hydrochloride] | 0.627 | 0.986 | 0.542 | 1.16 | 1.31 | 1.02 |
| COc1ccc(S(=O)(=O)Nc2cccnc2Nc2ccc(O)cc2)cc1 | 2.73 | 2.61 | 3.18 | 2.99 | 3.33 | 3.12 |
| C[C@H](NC(=O)CCc1nc2ccccc2c(=O)[nH]1)c1ccccc1 | 1.42 | 1.74 | 1.13 | 1.04 | 1.15 | 1.27 |
| C=C[C@@]1(C)CC(=O)[C@]2(O)[C@@]3(C)[C@@H](O)CCC(C)(C)[C@@H]3[C@H](O)[C@H](OC(C)=O)[C@@]2(C)O1 [Forskolin] | 1.79 | 1.04 | 1.39 | 1.18 | 1.34 | 1.23 |
| Oc1cc(O)cc(/C=C/c2ccc(O)c(O)c2)c1 [Piceatannol] | 0.759 | 1.05 | 0.992 | 1.3 | 2.04 | 0.83 |
| O=C1CCc2cc(OCCCCc3nnnn3C3CCCCC3)ccc2N1 [Cilostazol] | 1.11 | 0.94 | 1.56 | 1.21 | 0.849 | 1.26 |
| CC(C)C[C@H](NC(=O)[C@H](CCc1ccccc1)NC(=O)CN1CCOCC1)C(=O)N[C@@H](Cc1ccccc1)C(=O)N[C@@H](CC(C)C)C(=O)[C@@]1(C)CO1 [Carfilzomib (PR-171)] | 5.78 | 4.54 | 5.77 | 0.729 | 4.79 | 5.41 |
| Cc1nc2c([nH]1)-c1ccccc1N(C(=O)c1ccc(NC(=O)c3ccccc3-c3ccccc3)cc1)CC2 [Conivaptan HCl] | 1.3 | 1.1 | 1.42 | 1.28 | 1.72 | 1.57 |
| C[C@H](Cn1cnc2c(N)ncnc21)OCP(=O)(O)O [Tenofovir] | 1.59 | 1.45 | 0.705 | 0.924 | 1.26 | 1.07 |
| N[C@H]1CONC1=O [L-Cycloserine] | 0.838 | 0.531 | 1.03 | 1.02 | 0.788 | 1.56 |
| CC1=Nc2ccc(Cl)cc2S(=O)(=O)N1 [Diazoxide] | 1.25 | 0.782 | 1.19 | 1.21 | 1.01 | 1.25 |
| C[N+](C)(C)CCOC(=O)CCC(=O)OCC[N+](C)(C)C [Succinylcholine Chloride Dihydrate] | 1.36 | 2.04 | 1.93 | 1.82 | 1.34 | 1.91 |
| NC(=O)c1noc([C@H](CCCC2CCCCC2)CC(=O)NO)n1 | 1.23 | 0.66 | 0.701 | 1.25 | 0.93 | 0.933 |
| CN1CCC[C@@H]1CCO[C@](C)(c1ccccc1)c1ccc(Cl)cc1 [Clemastine Fumarate] | 1.5 | 1.22 | 1.59 | 1.96 | 2.11 | 1.18 |
| CN1CCc2cc3c(cc2C(=O)Cc2ccc4c(c2C1)OCO4)OCO3 [Protopine] | 0.844 | 1.36 | 0.606 | 0.616 | 1.3 | 1.68 |
| COc1ccc(CN2CCN(C(c3ccc(F)cc3)c3ccc(F)cc3)CC2)c(OC)c1OC [Lomerizine 2HCl] | 1.91 | 1.66 | 1.02 | 1.08 | 1.13 | 1.72 |
| Cc1ccc(C(=O)c2ccc(CC(=O)O)n2C)cc1 [Tolmetin] | 1.07 | 0.65 | 0.844 | 1.14 | 0.964 | 0.922 |
| O=C(c1ccc(/C=C/c2n[nH]c3ccccc23)cc1)N1CCNCC1 | 3.16 | 3.89 | 3.66 | 3.31 | 2.78 | 3.53 |
| Cn1cc(-c2ccc3c(c2)ncn3-c2cc(NS(=O)(=O)C3CC3)cc(-c3ccc(F)cc3F)c2)cn1 | 2.53 | 1.64 | 1.26 | 4.3 | 1.6 | 2.75 |
| COc1nc2ccc(Br)cc2cc1[C@@H](c1ccccc1)[C@@](O)(CCN(C)C)c1cccc2ccccc12 [Bedaquiline] | 1.63 | 1.17 | 1.33 | 0.823 | 0.496 | 0.927 |
| CNC1CCCN(c2c(F)cc3c(=O)c(C(=O)O)cn(C4CC4)c3c2OC)C1 (stereo unspecified) [Balofloxacin Dihydrate] | 0.976 | 0.602 | 0.831 | 1.09 | 1.13 | 1.02 |

| Compound | Euclidean distance [1] | Euclidean distance [2] | Euclidean distance [3] | Euclidean distance [4] | Euclidean distance [5] | Euclidean distance [6] |
| --- | --- | --- | --- | --- | --- | --- |
| Oc1cccc(-c2nc(N3CCOCC3)c3oc4ncccc4c3n2)c1 | 1.25 | 3.67 | 1.5 | 2.89 | 0.936 | 2.62 |
| CN1CCN(CCCN2c3ccccc3Sc3ccc(Cl)cc32)CC1 [Prochlorperazine dimaleate salt] | 1.84 | 2.24 | 1.63 | 2.19 | 2.85 | 1.67 |
| CC(C)c1cc(C(=O)N2Cc3ccc(CN4CCN(C)CC4)cc3C2)c(O)cc1O | 3.5 | 2.81 | 3.91 | 2.97 | 2.99 | 2.89 |
| COc1ccccc1S(=O)(=O)Nc1ccc2c(c1)CN(C)C(=O)N2 | 1.98 | 1.83 | 1.91 | 2.84 | 2.74 | 1.87 |
| Cc1ncc([N+](=O)[O-])n1CC(O)CCl (stereo unspecified) [Ornidazole] | 1.17 | 0.686 | 0.775 | 1.03 | 0.557 | 0.676 |
| COC(c1ccccc1)(c1ccccc1)[C@H](Oc1nc(C)cc(C)n1)C(=O)O [Ambrisentan] | 1.45 | 0.738 | 1.17 | 0.718 | 2.03 | 1.52 |
| OCCN1CCN(CCCN2c3ccccc3Sc3ccc(Cl)cc32)CC1 [Perphenazine] | 1.95 | 2.47 | 1.77 | 2.8 | 2.4 | 2.19 |
| COc1c2occc2c(OC)c2c(=O)cc(C)oc12 [Khellin] | 1.37 | 0.619 | 0.84 | 0.769 | 1.17 | 0.887 |
| CCOC(=O)c1ccc(NC2CCCCC2)c(N)c1 [Ferrostatin-1 (Fer-1)] | 0.915 | 1.54 | 1.71 | 1.18 | 0.921 | 1.09 |
| CC(=O)[O-].[K+] [Potassium acetate] | 1.42 | 0.754 | 1.27 | 0.927 | 0.554 | 1.3 |
| CC(C)(Sc1ccncc1-c1ccc(C#N)c2ccccc12)C(=O)O [Verinurad (RDEA3170)] | 0.821 | 0.673 | 0.864 | 1.25 | 0.457 | 1.2 |
| CC(=O)c1cc([N+](=O)[O-])c(Sc2ccc(F)cc2F)s1 | 0.453 | 0.953 | 0.697 | 0.781 | 2.06 | 1.97 |
| CC(C)CCCC(C)N (stereo unspecified) [Octodrine (2-Amino-6-methylheptan)] | 1.17 | 0.649 | 0.851 | 1.24 | 1.34 | 1.4 |
| Cc1cn(-c2cc(NC(=O)c3ccc(C)c(Nc4nccc(-c5cnccn5)n4)c3)cc(C(F)(F)F)c2)cn1 [Radotinib] | 1.61 | 1.33 | 1.78 | 1.12 | 0.843 | 1.17 |
| NC1CCN(c2nc3c(cc2F)c(=O)c(C(=O)O)cn3-c2ccc(F)cc2F)C1 (stereo unspecified) [Tosufloxacin p-Toluenesulfonate Hydrate] | 0.975 | 1.03 | 0.829 | 1.12 | 0.47 | 1.3 |
| CN1CCN(C2=Nc3ccccc3Oc3ccc(Cl)cc32)CC1 [Loxapine Succinate] | 0.937 | 0.901 | 1.33 | 0.885 | 0.582 | 0.838 |
| CC(/C=C/C(=O)NO)=C\[C@@H](C)C(=O)c1ccc(N(C)C)cc1 [Trichostatin A] | 3.62 | 4.26 | 3.19 | 4.05 | 3.58 | 3.53 |
| Nc1nc2[nH]cc(CCc3ccc(C(=O)N[C@@H](CCC(=O)O)C(=O)O)cc3)c2c(=O)[nH]1 [Pemetrexed Disodium Hydrate] | 2.12 | 2.97 | 1.28 | 0.937 | 2.46 | 2.8 |
| CCCOc1ccc(C(=O)OCCN(CC)CC)cc1N [Proparacaine HCl] | 1.06 | 1.11 | 1.7 | 1.27 | 0.765 | 1.27 |
| COc1c(N2C[C@@H]3CCCN[C@@H]3C2)c(F)cc2c(=O)c(C(=O)O)cn(C3CC3)c12 [Moxifloxacin] | 1.32 | 0.519 | 0.919 | 1.06 | 0.804 | 0.918 |
| CCN[C@@H]1C[C@H](N)[C@@H](O[C@H]2OC(CN)=CC[C@H]2N)[C@H](O)[C@H]1O[C@H]1OC[C@](C)(O)[C@H](NC)[C@H]1O [Netilmicin Sulfate] | 1.12 | 0.92 | 1.18 | 0.946 | 0.625 | 0.916 |
| NCCCC[C@H](NC(=O)[C@@H](NC(=O)[C@H](Cc1c[nH]c2ccccc12)NC(=O)[C@H](CCCCN)NC(=O)[C@H](CCCCN)NC(=O)[C@H](Cc1c[nH]c2ccccc12)NC(=O)[C@H](Cc1c[nH]c2ccccc12)NC(=O)[C@H](CCCCN)NC(=O)[C@@H](N)CCCCN)C(c1ccccc1)c1ccccc1)C(N)=O | 4.67 | 1.24 | 1.35 | 1.8 | 1.2 | 2.23 |
| CCN(CC)CCNC(=O)c1cc(Cl)c(N)cc1OC [Metoclopramide HCl] | 0.662 | 0.513 | 0.62 | 0.54 | 0.614 | 0.647 |

Source: the supplement of paper PMC10127200
